Data as given in PubChem BioAssay AID1159580 (chemical genetic matrix, 2015).
The campaign covered roughly 5,500 compounds. About 2,000 (36%) were called active. Another 18% or so got no clear call; they are omitted. No stated cut-off is given here; in the data, active means normalized growth mostly below about 0.91 (no sharp cut-off); inconclusive means no clear call, values can overlap the other calls; inactive means mostly above about 0.92. This is one part of the list.

Test: chemical genetic growth profiling, strain panel (AID 1159580);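 further: tested at 20 µM; growth read once vehicle control cultures reached saturation at 30 °C; 1 = growth at the plate median or of vehicle wells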
Settings: growth OD
[1] = S. cerevisiae deletion strains, locus YAL013W, strain DEP1, stronger effect = lower value
[2] = S. cerevisiae deletion strains, locus YBR229C, strain ROT2, stronger effect = lower value
[3] = S. cerevisiae deletion strains, locus YDL101C, strain DUN1, stronger effect = lower value
[4] = S. cerevisiae deletion strains, locus YDR150W, strain NUM1, stronger effect = lower value
[5] = S. cerevisiae deletion strains, locus YEL061C, strain CIN8, stronger effect = lower value
[6] = S. cerevisiae deletion strains, locus YGR078C, strain PAC10, stronger effect = lower value
[7] = S. cerevisiae deletion strains, locus YHR030C, strain SLT2, stronger effect = lower value
[8] = S. cerevisiae deletion strains, locus YHR087W, strain rtc3, stronger effect = lower value
[9] = S. cerevisiae deletion strains, locus YJR043C, strain POL32, stronger effect = lower value
[10] = S. cerevisiae deletion strains, locus YJR075W, strain HOC1, stronger effect = lower value
[11] = S. cerevisiae deletion strains, locus YLR039C, strain RIC1, stronger effect = lower value
[12] = S. cerevisiae deletion strains, locus YLR058C, strain SHM2 (second series), stronger effect = lower value
[13] = S. cerevisiae deletion strains, locus YLR085C, strain ARP6, stronger effect = lower value
[14] = S. cerevisiae deletion strains, locus YLR262C, strain YPT6, stronger effect = lower value
[15] = S. cerevisiae deletion strains, locus YML094W, strain GIM5, stronger effect = lower value
[16] = S. cerevisiae deletion strains, locus YMR219W, strain ESC1, stronger effect = lower value
[17] = S. cerevisiae deletion strains, locus YMR263W, strain SAP30, stronger effect = lower value
[18] = S. cerevisiae deletion strains, locus YNL153C, strain GIM3, stronger effect = lower value
[19] = S. cerevisiae deletion strains, locus YNL298W, strain CLA4 (second series), stronger effect = lower value
[20] = S. cerevisiae deletion strains, locus YNL322C, strain KRE1, stronger effect = lower value
[21] = S. cerevisiae deletion strains, locus YNR030W, strain Alg12, stronger effect = lower value
[22] = S. cerevisiae deletion strains, locus YPL055C, strain LGE1, stronger effect = lower value
[23] = S. cerevisiae deletion strains, locus YPL241C, strain CIN2, stronger effect = lower value
[24] = S. cerevisiae deletion strains, locus YPR135W, strain CTF4, stronger effect = lower value

Measured: normalized growth

CCCCCCCC1CC/C(=C\c2ccc(/C=C3\CCC(CCCCCCC)C3=O)cc2)C1=O (stereo not given)
inactive: [1] 1.01 | [2] 1.01 | [3] 0.985 | S. cerevisiae deletion strains, locus YDL134C, strain PPH21, stronger effect = lower value 1.01 | [4] 0.936 | [5] 0.999 | [6] 0.998 | [7] 1.07 | [8] 1.01 | S. cerevisiae deletion strains, locus YJL187C, strain SWE1, stronger effect = lower value 1.01 | [9] 1.01 | [10] 1.04 | [11] 1.05 | [12] 1.01 | [13] 1.02 | [14] 1.04 | [15] 0.979 | [16] 1 | [17] 1.01 | [18] 1 | [19] 1.04 | [20] 0.994 | [21] 1 | [22] 0.97 | [23] 0.978 | [24] 1.03

Cc1ccc(-n2nc(-c3ccc(OC(F)(F)F)cc3)cc2NC(=O)Nc2ccc(OC(F)(F)F)cc2)cc1C
inactive: [1] 1 | [2] 1.02 | [3] 1.01 | [4] 1.02 | [5] 1.01 | [6] 1.04 | [7] 1.09 | [8] 1.01 | [9] 1.02 | [10] 1.03 | S. cerevisiae deletion strains, locus YKL190W, strain CNB1, stronger effect = lower value 1.02 | [11] 1.08 | [12] 1.02 | [13] 1.17 | [14] 1.05 | [15] 1.02 | [16] 1.02 | [17] 1.05 | [18] 0.996 | [19] 1.05 | [20] 1 | [21] 1.01 | [22] 1.06 | [23] 1.08 | [24] 0.996 | S. cerevisiae strains, strain wild type, stronger effect = lower value 1.02

Nc1cc(-c2ccc(OC(F)(F)F)cc2)nn1-c1ccc(Cl)c(Cl)c1
inactive: S. cerevisiae deletion strains, locus YAR019C, strain CDC15, stronger effect = lower value 0.979 | S. cerevisiae deletion strains, locus YBL105C, strain PKC1, stronger effect = lower value 1.01 | S. cerevisiae deletion strains, locus YBR135W, strain CKS1, stronger effect = lower value 0.981 | S. cerevisiae deletion strains, locus YBR136W, strain MEC1, stronger effect = lower value 1.02 | S. cerevisiae deletion strains, locus YBR160W, strain CDC28, stronger effect = lower value 0.983 | S. cerevisiae deletion strains, locus YDL017W, strain CDC7, stronger effect = lower value 0.994 | S. cerevisiae deletion strains, locus YDL028C, strain MPS1, stronger effect = lower value 1.01 | [3] 1 | S. cerevisiae deletion strains, locus YDL108W, strain KIN28, stronger effect = lower value 1.01 | S. cerevisiae deletion strains, locus YDL132W, strain cdc53, stronger effect = lower value 0.971 | S. cerevisiae deletion strains, locus YDR052C, strain DBF4, stronger effect = lower value 0.985 | S. cerevisiae deletion strains, locus YDR054C, strain cdc34, stronger effect = lower value 0.904 | S. cerevisiae deletion strains, locus YDR226W, strain ADK1, stronger effect = lower value 0.983 | S. cerevisiae deletion strains, locus YFL009W, strain cdc4, stronger effect = lower value 1.01 | S. cerevisiae deletion strains, locus YFL029C, strain CAK1, stronger effect = lower value 0.969 | S. cerevisiae deletion strains, locus YFR003C, strain YPI1, stronger effect = lower value 1 | S. cerevisiae deletion strains, locus YFR028C, strain CDC14, stronger effect = lower value 1 | S. cerevisiae deletion strains, locus YHR205W, strain SCH9, stronger effect = lower value 0.635 | S. cerevisiae deletion strains, locus YIL147C, strain SLN1, stronger effect = lower value 1 | S. cerevisiae deletion strains, locus YJR016C, strain ILV3, stronger effect = lower value 1 | S. cerevisiae deletion strains, locus YJR066W, strain TOR1, stronger effect = lower value 0.669 | S. cerevisiae deletion strains, locus YKL193C, strain SDS22, stronger effect = lower value 0.982 | S. cerevisiae deletion strains, locus YLR403W, strain SFP1, stronger effect = lower value 0.676 | S. cerevisiae deletion strains, locus YMR001C, strain CDC5, stronger effect = lower value 0.999 | S. cerevisiae deletion strains, locus YMR277W, strain FCP1, stronger effect = lower value 0.993 | S. cerevisiae deletion strains, locus YNL006W, strain LST8, stronger effect = lower value 1 | S. cerevisiae deletion strains, locus YNL161W, strain CBK1, stronger effect = lower value 0.992 | S. cerevisiae deletion strains, locus YNL207W, strain RIO2, stronger effect = lower value 0.989 | S. cerevisiae deletion strains, locus YNL222W, strain SSU72, stronger effect = lower value 0.99 | S. cerevisiae deletion strains, locus YOL078W, strain AVO1, stronger effect = lower value 1 | S. cerevisiae deletion strains, locus YOR329C, strain SCD5, stronger effect = lower value 1.01 | S. cerevisiae deletion strains, locus YPL209C, strain IPL1, stronger effect = lower value 0.966 | S. cerevisiae deletion strains, locus YPR025C, strain CCL1, stronger effect = lower value 0.975 | S. cerevisiae deletion strains, strain TSCII, stronger effect = lower value 1.01
active: S. cerevisiae deletion strains, locus YDL214C, strain PRR2, stronger effect = lower value 0.565 | S. cerevisiae deletion strains, locus YDR477W, strain SNF1, stronger effect = lower value 0.487 | S. cerevisiae deletion strains, locus YER123W, strain YCK3, stronger effect = lower value 0.249 | S. cerevisiae deletion strains, locus YER133W, strain GLC7, stronger effect = lower value 0.577 | S. cerevisiae deletion strains, locus YFR019W, strain FAB1, stronger effect = lower value 0.574 | S. cerevisiae deletion strains, locus YGR040W, strain KSS1, stronger effect = lower value 0.488 | S. cerevisiae deletion strains, locus YGR052W, strain FMP48, stronger effect = lower value 0.446 | S. cerevisiae deletion strains, locus YGR092W, strain DBF2, stronger effect = lower value 0.388 | [7] 0.317 | S. cerevisiae deletion strains, locus YHR079C, strain IRE1, stronger effect = lower value 0.448 | S. cerevisiae deletion strains, locus YHR082C, strain KSP1, stronger effect = lower value 0.521 | S. cerevisiae deletion strains, locus YJL095W, strain BCK1, stronger effect = lower value 0.254 | S. cerevisiae deletion strains, locus YJL157C, strain FAR1, stronger effect = lower value 0.706 | S. cerevisiae deletion strains, locus YJR066W, strain TOR1 (second series), stronger effect = lower value 0.589 | S. cerevisiae deletion strains, locus YKL048C, strain ELM1, stronger effect = lower value 0.752 | S. cerevisiae deletion strains, locus YKL067W, strain YNK1, stronger effect = lower value 0.597 | S. cerevisiae deletion strains, locus YKL101W, strain HSL1, stronger effect = lower value 0.268 | S. cerevisiae deletion strains, locus YKL203C, strain TOR2, stronger effect = lower value 0.454 | S. cerevisiae deletion strains, locus YLR113W, strain HOG1, stronger effect = lower value 0.317 | S. cerevisiae deletion strains, locus YLR133W, strain CKI1, stronger effect = lower value 0.644 | S. cerevisiae deletion strains, locus YML070W, strain DAK1, stronger effect = lower value 0.439 | S. cerevisiae deletion strains, locus YMR205C, strain PFK2 (second series), stronger effect = lower value 0.605 | S. cerevisiae deletion strains, locus YNL020C, strain ARK1, stronger effect = lower value 0.53 | S. cerevisiae deletion strains, locus YNL183C, strain NPR1, stronger effect = lower value 0.378 | S. cerevisiae deletion strains, locus YNL307C, strain MCK1 (second series), stronger effect = lower value 0.335 | S. cerevisiae deletion strains, locus YOL136C, strain PFK27, stronger effect = lower value 0.672 | S. cerevisiae deletion strains, locus YOR061W, strain CKA2, stronger effect = lower value 0.355 | S. cerevisiae deletion strains, locus YOR119C, strain RIO1, stronger effect = lower value 0.528 | S. cerevisiae deletion strains, locus YOR231W, strain MKK1, stronger effect = lower value 0.349 | S. cerevisiae deletion strains, locus YPL031C, strain PHO85, stronger effect = lower value 0.29 | S. cerevisiae deletion strains, locus YPL153C, strain RAD53, stronger effect = lower value 0.193 | S. cerevisiae deletion strains, locus YPL204W, strain HRR25, stronger effect = lower value 0.285 | S. cerevisiae deletion strains, locus YPL256C, strain CLN2, stronger effect = lower value 0.604 | S. cerevisiae deletion strains, locus YPR106W, strain ISR1, stronger effect = lower value 0.643
